# Inconclusive results are not listed. The source made the active and inactive calls. Rule for the calls, unless noted: active = hit-call score of the fitted dose curve at least 0.9, where 1 is the maximum; inconclusive = response in the unintended direction; inactive = score below 0.9. Peptide text beside a SMILES is read from it.
# How the values were obtained:
# [1] = target: Estrogen receptor beta (Homo sapiens) (UniProt Q92731); assay: OT_ER_ERbERb_1440: Odyssey Thera (OT) 24-hour HEK293T Protein-Complementation Assay for Estrogen Receptor-beta/-beta Homodimer (AID 2283380);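 note: fluorescence gain from ER beta LBD homodimer complementation read by laser scanning cytometry; scored as signal increase over DMSO baseline for both agonists and antagonists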
# In short: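 HEK293T cells stably expressing human ER-beta LBD (aa 310-547) PCA homodimer pair, dosed 24 h; formaldehyde-fixed, Draq5-stained. Readout: increase in nuclear (agonist) or nuclear plus cytoplasmic (antagonist) fluorescence intensity versus DMSO, gain-of-signal fitting.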
# [2] = target: Estrogen receptor (Homo sapiens) (UniProt P03372); assay: OT_ERa_GFPERaERE_0480: Odyssey Thera (OT) 8-hour HeLa Transcription Induction Assay for Estrogen Receptor (AID 2283381; active = hit-call score of the fitted dose curve at least 0.9, where 1 is the maximum; inactive = score below 0.9)
# In short: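 Cells (HeLa) receive compound; after 8 h, reporter fluorescence is imaged and quantified by high-content analysis. Gain-of-signal relative to DMSO gives the endpoint.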
# [3] = target: Estrogen receptor (Homo sapiens) (UniProt P03372); assay: OT_ERa_GFPERaERE_0120: Odyssey Thera (OT) 2-hour HeLa Transcription Induction Assay for Estrogen Receptor (AID 2283382)
# In short: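 Measures ESR1 pathway reporter gain-of-signal in HeLa cells after a 2-hour treatment, detected as fluorescent protein induction by microscopy, DMSO as baseline.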
# [4] = target: Retinoic acid receptor RXR-alpha (Homo sapiens) (UniProt P19793); assay: OT_NURR1_NURR1RXRa_0480: Odyssey Thera (OT) 8-hour HEK293T Protein Complementation Assay for Nurr1/retinoid X receptor (RXR) (AID 2283385)
# In short: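 Compounds are applied to HEK293T cells carrying Nurr1 and RXRα linked to reporter fragments. After 8 h, fluorescence intensity reports heterodimer formation, with DMSO as baseline.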
# [5] = target: Retinoic acid receptor RXR-alpha (Homo sapiens) (UniProt P19793); assay: OT_NURR1_NURR1RXRa_1440: Odyssey Thera (OT) 24-hour HEK293T Protein Complementation Assay for Nurr1/retinoid X receptor (RXR) (AID 2283386)
# In short: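 Measured as fluorescence from a reconstituted split reporter, this 24 h HEK293T complementation assay scores compound-induced gain of Nurr1/RXRα association relative to DMSO.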
# [6] = target: Bile acid receptor (Homo sapiens) (UniProt Q96RI1); assay: OT_FXR_FXRSRC1_0480: Odyssey Thera (OT) 8-hour HEK293T Protein-Complementation Assay for Farnesoid X receptor/SRC-1 Co-activator (AID 2283383)
# In short: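 Co-activator recruitment to FXR was measured in living HEK293T cells, where interaction of the two fused partners restored an active fluorescent reporter. Signal gain after 8 h treatment was referenced to DMSO.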
# [7] = target: Bile acid receptor (Homo sapiens) (UniProt Q96RI1); assay: OT_FXR_FXRSRC1_1440: Odyssey Thera (OT) 24-hour HEK293T Protein-Complementation Assay for Farnesoid X receptor/SRC-1 Co-activator (AID 2283384)
# In short: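 Cell-based binding reporter: interaction of FXR with SRC-1 brings reporter fragments together, giving a fluorescence signal read 24 h after dosing of HEK293T cells.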
# Sequence of Bile acid receptor (Homo sapiens) (Q96RI1 whole entry, looked up, the tested form may be a part): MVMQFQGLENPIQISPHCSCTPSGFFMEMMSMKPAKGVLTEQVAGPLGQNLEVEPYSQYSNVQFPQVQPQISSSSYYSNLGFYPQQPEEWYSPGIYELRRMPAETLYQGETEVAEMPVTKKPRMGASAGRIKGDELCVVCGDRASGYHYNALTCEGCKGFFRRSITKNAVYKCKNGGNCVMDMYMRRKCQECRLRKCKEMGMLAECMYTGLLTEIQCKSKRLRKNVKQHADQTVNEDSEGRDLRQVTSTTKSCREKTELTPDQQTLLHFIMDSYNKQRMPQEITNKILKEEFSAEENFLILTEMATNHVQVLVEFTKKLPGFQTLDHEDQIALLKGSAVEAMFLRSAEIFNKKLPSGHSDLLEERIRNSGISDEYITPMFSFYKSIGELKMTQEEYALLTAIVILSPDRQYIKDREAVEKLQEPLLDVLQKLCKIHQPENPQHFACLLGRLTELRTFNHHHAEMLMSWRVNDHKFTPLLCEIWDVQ
# Sequence of Retinoic acid receptor RXR-alpha (Homo sapiens) (P19793 whole entry, looked up, the tested form may be a part): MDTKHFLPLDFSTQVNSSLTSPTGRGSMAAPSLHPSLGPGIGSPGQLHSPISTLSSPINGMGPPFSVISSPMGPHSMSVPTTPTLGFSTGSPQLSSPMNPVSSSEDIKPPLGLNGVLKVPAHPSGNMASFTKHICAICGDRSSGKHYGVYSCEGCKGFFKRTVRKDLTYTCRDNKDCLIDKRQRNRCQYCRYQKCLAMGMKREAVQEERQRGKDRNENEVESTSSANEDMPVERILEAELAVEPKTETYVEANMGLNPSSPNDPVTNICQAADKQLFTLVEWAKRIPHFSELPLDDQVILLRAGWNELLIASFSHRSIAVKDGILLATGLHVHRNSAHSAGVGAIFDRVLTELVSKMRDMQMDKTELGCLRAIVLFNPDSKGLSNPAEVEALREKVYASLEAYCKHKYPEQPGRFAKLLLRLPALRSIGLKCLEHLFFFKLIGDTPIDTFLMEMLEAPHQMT
# Sequence of Estrogen receptor beta (Homo sapiens) (Q92731 whole entry, looked up, the tested form may be a part): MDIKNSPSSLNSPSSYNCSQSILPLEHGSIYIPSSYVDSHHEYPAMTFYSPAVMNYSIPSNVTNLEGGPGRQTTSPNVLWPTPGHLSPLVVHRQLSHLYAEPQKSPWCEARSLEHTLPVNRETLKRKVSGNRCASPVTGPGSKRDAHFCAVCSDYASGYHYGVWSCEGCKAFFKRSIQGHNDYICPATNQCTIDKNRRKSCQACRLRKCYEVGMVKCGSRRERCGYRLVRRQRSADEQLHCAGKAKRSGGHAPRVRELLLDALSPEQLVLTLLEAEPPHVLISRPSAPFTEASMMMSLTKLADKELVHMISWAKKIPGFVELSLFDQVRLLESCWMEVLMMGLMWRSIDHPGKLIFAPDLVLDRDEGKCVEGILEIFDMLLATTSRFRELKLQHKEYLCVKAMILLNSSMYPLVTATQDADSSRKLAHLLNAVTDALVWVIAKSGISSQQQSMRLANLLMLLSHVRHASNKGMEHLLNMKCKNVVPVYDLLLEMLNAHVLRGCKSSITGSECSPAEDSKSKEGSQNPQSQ
# Sequence of Estrogen receptor (Homo sapiens) (P03372 whole entry, looked up): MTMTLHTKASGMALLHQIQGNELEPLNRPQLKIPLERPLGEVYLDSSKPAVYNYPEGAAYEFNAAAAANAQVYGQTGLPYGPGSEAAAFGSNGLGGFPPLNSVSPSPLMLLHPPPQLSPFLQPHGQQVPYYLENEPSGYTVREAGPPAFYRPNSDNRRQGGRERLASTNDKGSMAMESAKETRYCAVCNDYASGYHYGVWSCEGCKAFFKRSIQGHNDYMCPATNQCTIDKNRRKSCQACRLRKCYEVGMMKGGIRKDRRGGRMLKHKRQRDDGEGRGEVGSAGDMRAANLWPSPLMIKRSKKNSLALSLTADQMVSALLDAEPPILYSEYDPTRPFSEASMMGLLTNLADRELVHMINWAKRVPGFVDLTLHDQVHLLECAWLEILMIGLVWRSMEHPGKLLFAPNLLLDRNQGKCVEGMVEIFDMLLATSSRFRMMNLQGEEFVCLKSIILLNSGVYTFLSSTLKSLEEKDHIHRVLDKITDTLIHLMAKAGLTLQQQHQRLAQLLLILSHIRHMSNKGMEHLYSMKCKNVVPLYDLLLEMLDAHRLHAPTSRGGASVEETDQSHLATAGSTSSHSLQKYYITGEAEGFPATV
structure (smiles),measurement,setting,value
O=C(O)c1cc(O)c2ccccc2c1O,outcome,[1],inactive
same,AC50,[2],18.1 µM (active)
same,AC50,[3],25.4 µM (active)
same,outcome,[4],inactive
same,outcome,[5],inactive
CCC1COC(=O)O1 (stereo not given),outcome,[2],inactive
same,outcome,[3],inactive
same,outcome,[6],inactive
same,outcome,[7],inactive
same,outcome,[4],inactive
same,outcome,[5],inactive
CCc1occc(=O)c1O,outcome,[2],inactive
same,outcome,[3],inactive
same,outcome,[6],inactive
same,outcome,[7],inactive
same,outcome,[4],inactive
same,outcome,[5],inactive
CCCC=C(C=O)CC,outcome,[1],inactive
same,outcome,[2],inactive
same,outcome,[3],inactive
same,outcome,[5],inactive
O=C(O)CC(C(=O)O)S(=O)(=O)O (stereo not given),outcome,[2],inactive
same,outcome,[3],inactive
same,outcome,[4],inactive
same,outcome,[5],inactive
CCCCCC[C@@H](O)C/C=C\CCCCCCCC(=O)OCC(O)CO (stereo not given in full),outcome,[2],inactive
same,outcome,[3],inactive
same,outcome,[4],inactive
same,outcome,[5],inactive
CC(C)COC(=O)CC(C(=O)OCC(C)C)S(=O)(=O)O (stereo not given),outcome,[1],inactive
same,outcome,[2],inactive
same,outcome,[3],inactive
same,outcome,[5],inactive
COC(=O)c1ccccc1C,outcome,[1],inactive
same,outcome,[2],inactive
same,outcome,[3],inactive
same,outcome,[5],inactive
CC(=O)OC(C)c1ccccc1 (stereo not given),outcome,[1],inactive
same,outcome,[2],inactive
same,outcome,[3],inactive
same,outcome,[5],inactive
C/C=C/C=C/CCCCCCCO,outcome,[2],inactive
same,outcome,[3],inactive
same,outcome,[6],inactive
same,outcome,[4],inactive
same,AC50,[5],5.06 µM (active)
O=C(OCCc1ccccc1)c1ccccc1,outcome,[2],inactive
same,outcome,[3],inactive
same,outcome,[5],inactive
CCCCCCOc1ccc(N)cc1,outcome,[2],inactive
same,outcome,[3],inactive
same,outcome,[6],inactive
same,AC50,[7],14.3 µM (active)
same,outcome,[4],inactive
same,outcome,[5],inactive
CCCCCCCCCC[N+](C)(CCCCCCCCCC)CCC[Si](OC)(OC)OC,outcome,[1],inactive
same,AC50,[2],24.1 µM (active)
same,AC50,[3],81.9 µM (active)
same,AC50,[4],11.7 µM (active)
same,AC50,[5],11.6 µM (active)
CCCCCCC=O,outcome,[2],inactive
same,outcome,[3],inactive
same,outcome,[5],inactive
O=C(O)CCC(=O)O,outcome,[2],inactive
same,outcome,[3],inactive
same,outcome,[5],inactive
CC1=NN(c2ccc(S(=O)(=O)O)cc2)C(=O)C1N=Nc1ccccc1 (stereo not given),outcome,[2],inactive
same,outcome,[3],inactive
same,outcome,[5],inactive
CCC(C)(O)CCCC(C)C (stereo not given),outcome,[2],inactive
same,outcome,[3],inactive
same,outcome,[6],inactive
same,outcome,[7],inactive
same,outcome,[5],inactive
C=C(C)C1CC=C(C)CC1 (stereo not given),outcome,[2],inactive
same,outcome,[3],inactive
same,outcome,[4],inactive
same,outcome,[5],inactive
CCCC(CC)c1ccccc1 (stereo not given),outcome,[1],inactive
same,outcome,[2],inactive
same,outcome,[3],inactive
same,outcome,[4],inactive
same,outcome,[5],inactive
NC(=O)Nc1ccccc1,outcome,[1],inactive
same,outcome,[2],inactive
same,outcome,[3],inactive
same,outcome,[4],inactive
same,outcome,[5],inactive
CCCCNS(=O)(=O)c1ccc(C)cc1,outcome,[2],inactive
same,outcome,[3],inactive
same,outcome,[5],inactive
CC12CCC(CC1)C(C)(C)O2,outcome,[2],inactive
same,outcome,[3],inactive
same,outcome,[6],inactive
same,outcome,[7],inactive
O=C(Oc1ccccc1)c1ccccc1O,outcome,[2],inactive
same,outcome,[3],inactive
same,outcome,[4],inactive
C1CNCCN1,outcome,[1],inactive
same,outcome,[2],inactive
same,outcome,[3],inactive
same,outcome,[5],inactive
C[Si]1(C)O[Si](C)(C)O[Si](C)(C)O[Si](C)(C)O[Si](C)(C)O1,outcome,[2],inactive
same,outcome,[3],inactive
same,outcome,[5],inactive
CC(=O)c1ccccc1O,outcome,[2],inactive
same,outcome,[3],inactive
same,outcome,[5],inactive
CC1(C)[C@@H]2CC[C@@]1(C)C(=O)C2,outcome,[1],inactive
same,outcome,[2],inactive
same,outcome,[3],inactive
same,outcome,[4],inactive
same,outcome,[5],inactive
CC(=O)/C=C/C1C(C)=CCCC1(C)C (stereo not given),outcome,[2],inactive
same,outcome,[3],inactive
same,outcome,[6],inactive
same,outcome,[4],inactive
same,outcome,[5],inactive
COC(=O)[C@H](Cc1ccccc1)NC(=O)[C@@H](N)CC(=O)O (H-Asp-Phe-OMe),outcome,[2],inactive
same,outcome,[3],inactive
same,outcome,[6],inactive
same,outcome,[4],inactive
O=C(O)/C=C/c1ccccc1,AC50,[2],23.4 µM (active)
same,outcome,[3],inactive
same,outcome,[5],inactive
CCCCCCO,outcome,[2],inactive
same,outcome,[3],inactive
same,outcome,[4],inactive
same,outcome,[5],inactive
CCCCCCCO,outcome,[1],inactive
same,outcome,[2],inactive
same,outcome,[3],inactive
same,outcome,[4],inactive
same,outcome,[5],inactive
CC1=CC=C(C(C)C)CC1,AC50,[2],23.6 µM (active)
same,AC50,[3],23.8 µM (active)
same,outcome,[4],inactive
same,outcome,[5],inactive
Fc1ccc(Br)cc1,outcome,[2],inactive
same,outcome,[3],inactive
same,outcome,[4],inactive
same,outcome,[5],inactive
CC(C)(C)N,outcome,[2],inactive
same,outcome,[3],inactive
same,outcome,[5],inactive

# Source: PubChem BioAssay (EPA / NIEHS)
